Values joined by “and” are separate entries in the source; they are usually repeats but may differ in a detail not shown here. Equal entries are not always repeated. Inconclusive results are not listed. Active and inactive are the calls of the source. Unless noted, calls follow the shape of the dose curve; as a rule, active = well fitted curve in the direction sought with a large enough effect; inconclusive = small, poorly fitted or top-dose-only effect, or another doubt; inactive = no such curve, though single readings can be large; an effect the other way counts as inactive or inconclusive.
Experiments:
[1] = AP1 Signaling Pathway (AID 357; active = well fitted curve in either direction with a large enough effect, not every such curve was filed as active; also: % is scaled to controls: 0 for no effect and ±100 for the full control effect)
In short: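 ME-180 cells with beta-lactamase reporter under AP-1 response element, stimulated with EC50 EGF; compounds tested in titration series, 5 h at 37 °C. CCF4 substrate added 2.5 h at room temperature; 460/530 nm emission ratio gave %activity and AC50.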

[2] = target: Cytochrome P450 1A2 (Homo sapiens) (UniProt P05177); assay: p450-cyp1a2 (AID 410; calls by dose curve; also: potency is read from the fitted curve at half-maximal effect)
In short: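 Human CYP1A2 (20nM) demethylated Luciferin-ME at its Km (100uM) in 100mM KPO4. After 10 min compound preincubation, NADPH regeneration ran the reaction 60 min at room temperature. Luciferin was read by luminescence, normalized to 57 uM furafylline.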

[3] = NFAT Signaling Pathway (AID 444; active = well fitted curve in either direction with a large enough effect, not every such curve was filed as active;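 also: carbachol stimulus at about its EC50 of 1 µM final; % is scaled to controls: 0 for no effect and ±100 for the full control effect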); conditions: Jurkat NFAT-bla M1, carbachol, beta-lactamase ratio, 5 h; at 17.2 µM (top of the series)
In short: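 Jurkat cells carrying an NFAT-driven β-lactamase reporter and co-transfected muscarinic M1 receptor were treated with compound plus carbachol (1 uM final, an EC50 level) for 5 h at 37 °C. CCF4 loading followed for 1 h at RT; 460/530 nm ratio gave %activity.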

[4] = target: Glucocorticoid receptor (Homo sapiens) (UniProt P04150); assay: GR-GFP Redistribution (AID 450;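 active = compounds whose dose series gives a full or clear partial fitted curve of increased nuclear translocation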; also: potency is read from the fitted curve at half-maximal effect); conditions: U2OS GR-GFP nuclear translocation, laser cytometry, 2 h
[5] = target: Glucocorticoid receptor (Homo sapiens) (UniProt P04150); assay: GR-EFC Redistribution (AID 451; calls by dose curve; also: potency is read from the fitted curve at half-maximal effect); conditions: CHO-K1 GR-EFC translocation, beta-gal luminescence, 2 h
In short: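 CHO-K1 cells stably expressing nuclear-localized β-gal enzyme acceptor and GR fused C-terminally to the enzyme donor fragment; ligand-driven nuclear translocation restores β-gal by complementation. Compounds titrated up to 46 uM final, 2 h at 37 °C; luminescence read.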

[6] = target: Mitogen-activated protein kinase 10 (Mus musculus) (UniProt Q61831); assay: JNK3 AlphaScreen Assay (AID 530; active = well fitted curve in either direction with a large enough effect, not every such curve was filed as active;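 also: kinase came from lysate of stimulated human HepG2 cells; signal reports phosphorylation of biotinylated GST-cJun 1-79 at Ser73 with 10 µM ATP; % is scaled to controls: 0 for no effect and ±100 for the full control effect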)
In short: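 JNK3 came from HepG2 lysates pre-activated with IL-1beta and TNF-alpha and phosphorylated biotinylated GST-cJun (1-79) at 10 uM ATP, pH 7.6, room temperature. Compounds were titrated. AlphaScreen signal used anti-phospho-cJun (Ser73) antibody.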

[7] = target: 3',5'-cyclic-AMP phosphodiesterase 4B (Homo sapiens) (UniProt Q07343); assay: qHTS Assay for Inhibitors of PDE-IV (AID 607; active = well fitted activation curve with a large enough effect in the main read-out, with a control signal flat, not every such curve was filed as active; also: % of control where 0% means no effect)
In short: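 ACTOne HEK293 cells carry a modified cAMP-gated CNG channel and express endogenous PDE4; plated 1000 cells/well, compounds up to 22.9 uM final. Membrane-potential dye fluorescence (ex 535/em 590) was read; parental cells received 10 uM forskolin + 100 uM RO 20-1724.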

[8] = target: Cytochrome P450 3A4 (Homo sapiens) (UniProt P08684); assay: qHTS Assay for Inhibitors and Substrates of Cytochrome P450 3A4 (AID 884); also: % is scaled to controls: 0 for no effect and ±100 for the full control effect; nearly all actives have a fitted effect of over 50% in size
In short: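 20 nM human CYP3A4 with 25 uM Luciferin-PPXE (at KM) in 200 mM KPO4, preincubated 10 min with compound; NADPH regeneration started a 60 min RT reaction. Luciferin detected by luminescence, normalized to 57 uM ketoconazole as full inhibition.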

[9] = target: Cytochrome P450 3A4 (Homo sapiens) (UniProt P08684); assay: qHTS Assay for Activators of Cytochrome P450 3A4 (AID 885); also: nearly all actives have a fitted effect of over 65% in size
In short: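 20nM CYP3A4 + 25uM Luciferin-PPXE (=KM), 200mM KPO4; cpd 10 min RT; NADPH regen, 60 min RT; stop w/ detection buffer, 20 min; luminescence. Normalized to 57 uM ketoconazole.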

[10] = target: Cytochrome P450 2D6 (Homo sapiens) (UniProt P10635); assay: qHTS Assay for Inhibitors and Substrates of Cytochrome P450 2D6 (AID 891); also: potency is read from the fitted curve at half-maximal effect; nearly all actives have a fitted effect of over 60% in size
In short: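 Human CYP2D6 (5 nM) with 30 uM Luciferin-ME EGE (at Km) in 100 mM KPO4, compound preincubated 10 min, then NADPH regeneration system for 60 min at room temperature. Luciferin read by luminescence; normalized to 1.43 uM quinidine.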

[11] = Confirmation and Secondary Assay for Modulators of Hemoglobin Beta Chain Splicing at IVS2 654 locus (AID 910);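 also: per-well total GFP intensity by laser scanning cytometry after 2-day treatment; % of control where 0% means no effect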
In short: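 HeLa cells stably carrying EGFP interrupted by mutant beta-globin IVS2-654 intron (CMV-driven) were treated with compound for 2 days at 37C; corrected splicing was scored as total peak GFP intensity per well (488 nm excitation, 500-520 nm emission).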

[12] = qHTS Assay for Identification of Small Molecule Agonists for Hypoxia Response Element Signaling Pathway (AID 914; active = well fitted activation curve with a large enough effect in the signal ratio, with a control signal flat, not every such curve was filed as active; the % refers to the signal ratio; also: potency is read from the fitted curve at half-maximal effect); conditions: ME-180 (cervical carcinoma) HRE-bla reporter, beta-lactamase ratio, CoCl2, 17 h; activation: stronger effect = higher value
In short: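 Positive modulation of EC50 CoCl2-induced hypoxia response element signaling is measured in ME-180 cells with a beta-lactamase reporter. Compounds are titrated, incubation runs 17 hours, and %Activity derives from the blue/green ratio.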

[13] = Confirmation and Secondary Assay for Modulators of Hemoglobin Beta Chain Splicing at IVS2 705 locus (AID 930);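 also: HeLa cells stably expressing the EGFP-705 splicing reporter; GFP fluorescence per well restored by corrected splicing of the IVS2-705 intron in EGFP; % of control where 0% means no effect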
In short: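 First, HeLa EGFP-705 cells are seeded at 500/well in Optimem with 2% FCS and left overnight. Next, compound or DMSO is added for 2 days. Finally wells are laser-scanned and total peak GFP intensity scored.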

[14] = qHTS Assay for Lipid Storage Modulators (AID 1519; calls by dose curve); conditions: Drosophila S3 cells, BODIPY lipid droplet/cell ratio, laser cytometry, cells loaded with oleic acid
In short: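 Cells seeded at 5,000 per well were treated with compounds over a concentration series and loaded with oleic acid (400 uM, as added). Lipid droplet fluorescence (488 nm excitation, 500-530 nm channel) was read by laser-scanning cytometry and normalized to 20 uM Triacsin C.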

[15] = target: Ubiquitin carboxyl-terminal hydrolase 1 (Homo sapiens) (UniProt O94782); assay: Inhibitors of USP1/UAF1: Pilot qHTS (AID 504865);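 also: rhodamine fluorescence freed from ubiquitin-rhodamine substrate followed over time; top concentration of the series differs between compounds; % is scaled to controls: 0 for no effect and ±100 for the full control effect; nearly all actives have a fitted effect of over 35% in size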
In short: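 USP1/UAF1 complex at 1 nM preincubated 15 min at room temperature with compound, then Ub-Rho substrate added at 150 nM final. Fluorescence (480/540 nm) read kinetically in 50 mM HEPES pH 7.8, 0.5 mM EDTA, 1 mM TCEP, 0.1 mg/ml BSA, 0.01% Tween-20.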

[16] = target: DNA dC->dU-editing enzyme APOBEC-3G (Homo sapiens) (UniProt Q9HC16); assay: qHTS for inhibitors of Vif-A3G interactions: Validation (AID 588379); also: 0% is about no effect
In short: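 HeLa cells stably expressing Vif and A3G-eYFP, 700 cells/well, incubated overnight at 37 deg C, then exposed to compound overnight at 37 deg C. Inhibition of Vif-mediated degradation read as increased yellow fluorescence (Ex 488/Em 500-530) by laser-scanning cytometry.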

[17] = test system: Zika virus NS2B-NS3 protease; assay: Primary screen GU AMC qHTS for Zika virus inhibitors (AID 1347154); also: potency is read from the fitted curve at half-maximal effect; nearly all actives have a fitted effect of over 70% in size
In short: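 Unlinked Zika NS2B hydrophilic domain/NS3 protease domain noncovalent complex (25 nM final) in 10 mM Tris-HCl pH 8.0, 0.01% Tween 20, with AMC peptide substrate. Fluorescence (ex 340, em 450 nm) change over 15 min, room temperature; percent inhibition fitted to 4-parameter Hill equation.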

[18] = test system: Zika virus NS2B-NS3 protease (linked construct); assay: Primary screen NINDS Rhodamine qHTS for Zika virus inhibitors (AID 1347160); also: % is scaled to controls: 0 for no effect and ±100 for the full control effect; nearly all actives have a fitted effect of over 55% in size
In short: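 Purified linked NS2B-NS3 protease (NS2B hydrophilic domain joined to NS3 protease by flexible linker), 25 nM in 10 mM Tris-HCl pH 8.0, 0.01% Tween 20. Compounds titrated, 15 min preincubation at room temperature; 1.5 microM Rhodamine110 substrate, FITC fluorescence change over 15 min.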

[19] = SW1088 Cancer Cell Toxicity qHTS against the NCATS CANVASS Library (AID 1347350); also: % is scaled to controls: 0 for no effect and ±100 for the full control effect; nearly all actives have a fitted effect of over 75% in size
In short: (§1)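 Quantitative HTS format: an 11-concentration series was applied to 1000 cells/well following a 4-hour attachment. Cultures ran 72 hours before ATP luminescence detection by CellTiter-Glo.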

[20] = U-118MG Cancer Cell Toxicity qHTS against the NCATS CANVASS Library (AID 1347351); also: % is scaled to controls: 0 for no effect and ±100 for the full control effect
In short: as §1

[21] = COV-362 Cancer Cell Toxicity qHTS against the NCATS CANVASS Library (AID 1347352); also: % is scaled to controls: 0 for no effect and ±100 for the full control effect
In short: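 Cells were seeded at 1000 per well and allowed to settle 4 hours at 37 degrees C before pin transfer of compounds as an 11-point series. Viability was read by CellTiter-Glo luminescence after 72 hours' exposure.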

[22] = HPAF-II 24hr Apoptosis Induction qHTS against the NCATS CANVASS Library (AID 1347356); also: 0% is about no effect
In short: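 HPAF-II cells (500/well) in DMEM + 10% FBS were treated with an 11-point compound series for 24 hours at 37 degrees C. Caspase-3/7 activity was then read by Caspase-Glo DEVD luminescence after 15 min.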

[23] = HEK293 18hr Apoptosis Induction qHTS against the NCATS CANVASS Library (AID 1347357); also: 0% is about no effect
In short: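 HEK293 cells (500/well, DMEM + 10% FBS) treated with an 11-point series for 18 h at 37 degrees C. Caspase-3/7 activity read by Caspase-Glo luminescence after 15 min at room temperature.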

[24] = HPAF-II 12hr Apoptosis Induction qHTS against the NCATS CANVASS Library (AID 1347358); also: 0% is about no effect
In short: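 HPAF-II cells (500/well, DMEM + 10% FBS) were exposed to compounds for 12 hours at 37 degrees C. Caspase-3/7 activity was then read by Caspase-Glo 3/7 luminescence after 15 min at room temperature.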

Glucocorticoid receptor (Homo sapiens), sequence (P04150 whole entry, looked up, the tested form may be a part): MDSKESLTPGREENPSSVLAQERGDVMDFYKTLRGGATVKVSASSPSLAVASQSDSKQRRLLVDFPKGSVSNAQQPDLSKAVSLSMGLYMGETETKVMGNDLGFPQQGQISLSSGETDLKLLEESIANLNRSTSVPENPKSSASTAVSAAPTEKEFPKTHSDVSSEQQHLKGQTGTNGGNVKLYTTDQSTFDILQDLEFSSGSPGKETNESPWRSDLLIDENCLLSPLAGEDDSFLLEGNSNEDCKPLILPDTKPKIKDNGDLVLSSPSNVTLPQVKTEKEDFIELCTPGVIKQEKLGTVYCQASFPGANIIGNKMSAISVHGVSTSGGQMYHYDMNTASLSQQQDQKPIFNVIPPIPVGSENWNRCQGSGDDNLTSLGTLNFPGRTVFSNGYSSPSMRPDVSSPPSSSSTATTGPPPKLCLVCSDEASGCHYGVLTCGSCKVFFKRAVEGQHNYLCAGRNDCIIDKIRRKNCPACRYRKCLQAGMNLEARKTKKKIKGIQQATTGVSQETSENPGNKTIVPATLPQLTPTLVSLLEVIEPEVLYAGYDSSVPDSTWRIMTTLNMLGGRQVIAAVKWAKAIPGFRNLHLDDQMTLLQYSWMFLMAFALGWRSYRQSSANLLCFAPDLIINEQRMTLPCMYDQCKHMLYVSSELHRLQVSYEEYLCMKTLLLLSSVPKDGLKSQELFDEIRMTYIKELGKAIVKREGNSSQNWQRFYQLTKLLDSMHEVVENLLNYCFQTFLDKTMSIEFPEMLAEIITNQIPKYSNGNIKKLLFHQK
Cytochrome P450 3A4 (Homo sapiens), sequence (P08684 whole entry, looked up): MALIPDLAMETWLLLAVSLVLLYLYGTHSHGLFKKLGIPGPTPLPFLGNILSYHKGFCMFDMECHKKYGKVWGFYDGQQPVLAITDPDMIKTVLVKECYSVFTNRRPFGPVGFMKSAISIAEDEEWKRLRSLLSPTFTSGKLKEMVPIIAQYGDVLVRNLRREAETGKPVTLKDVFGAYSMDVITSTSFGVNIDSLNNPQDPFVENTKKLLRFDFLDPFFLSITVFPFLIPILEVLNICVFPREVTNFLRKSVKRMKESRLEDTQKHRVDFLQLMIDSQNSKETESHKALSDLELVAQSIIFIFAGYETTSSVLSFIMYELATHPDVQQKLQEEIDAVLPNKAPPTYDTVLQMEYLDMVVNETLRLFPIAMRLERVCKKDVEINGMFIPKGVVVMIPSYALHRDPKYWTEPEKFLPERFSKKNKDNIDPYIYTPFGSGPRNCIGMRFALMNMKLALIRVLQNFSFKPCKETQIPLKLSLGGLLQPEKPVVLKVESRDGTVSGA
Cytochrome P450 1A2 (Homo sapiens), sequence (P05177 whole entry, looked up): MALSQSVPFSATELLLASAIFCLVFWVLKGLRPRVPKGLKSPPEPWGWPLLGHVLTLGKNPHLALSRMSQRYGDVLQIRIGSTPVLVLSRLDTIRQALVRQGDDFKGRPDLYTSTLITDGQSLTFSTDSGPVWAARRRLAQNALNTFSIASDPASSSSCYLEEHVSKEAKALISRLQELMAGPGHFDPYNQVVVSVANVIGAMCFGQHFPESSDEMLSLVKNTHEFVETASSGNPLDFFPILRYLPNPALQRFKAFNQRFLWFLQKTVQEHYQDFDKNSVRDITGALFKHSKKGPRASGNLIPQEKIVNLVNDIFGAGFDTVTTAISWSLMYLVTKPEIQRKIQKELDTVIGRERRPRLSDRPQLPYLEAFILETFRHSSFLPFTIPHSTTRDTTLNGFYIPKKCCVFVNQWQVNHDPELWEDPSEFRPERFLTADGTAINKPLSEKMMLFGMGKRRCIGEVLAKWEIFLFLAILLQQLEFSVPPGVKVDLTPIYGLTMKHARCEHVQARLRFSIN
Cytochrome P450 2D6 (Homo sapiens), sequence (P10635 whole entry, looked up): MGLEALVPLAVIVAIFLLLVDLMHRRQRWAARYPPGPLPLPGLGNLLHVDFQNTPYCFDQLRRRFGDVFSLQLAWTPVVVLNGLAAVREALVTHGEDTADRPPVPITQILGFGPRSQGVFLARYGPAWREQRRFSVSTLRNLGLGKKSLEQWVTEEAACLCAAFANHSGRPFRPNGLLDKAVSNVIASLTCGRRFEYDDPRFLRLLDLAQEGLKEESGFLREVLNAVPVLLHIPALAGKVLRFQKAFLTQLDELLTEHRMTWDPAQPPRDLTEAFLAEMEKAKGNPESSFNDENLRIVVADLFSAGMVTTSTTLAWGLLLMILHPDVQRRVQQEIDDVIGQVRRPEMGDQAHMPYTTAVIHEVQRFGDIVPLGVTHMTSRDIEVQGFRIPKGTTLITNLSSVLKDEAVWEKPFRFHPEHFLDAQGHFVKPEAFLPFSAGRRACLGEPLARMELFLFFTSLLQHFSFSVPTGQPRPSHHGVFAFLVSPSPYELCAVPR
DNA dC->dU-editing enzyme APOBEC-3G (Homo sapiens), sequence (Q9HC16 whole entry, looked up): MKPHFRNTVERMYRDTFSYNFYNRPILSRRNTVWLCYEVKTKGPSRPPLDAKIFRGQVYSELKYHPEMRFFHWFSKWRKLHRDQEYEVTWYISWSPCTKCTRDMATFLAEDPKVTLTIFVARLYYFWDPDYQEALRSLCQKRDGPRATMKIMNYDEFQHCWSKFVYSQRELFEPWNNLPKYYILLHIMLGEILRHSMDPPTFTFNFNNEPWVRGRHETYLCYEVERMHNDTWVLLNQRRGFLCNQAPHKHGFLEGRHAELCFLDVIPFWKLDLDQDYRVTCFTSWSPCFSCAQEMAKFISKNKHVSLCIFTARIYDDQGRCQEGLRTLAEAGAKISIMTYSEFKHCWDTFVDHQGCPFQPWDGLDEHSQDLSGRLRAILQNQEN
3',5'-cyclic-AMP phosphodiesterase 4B (Homo sapiens), sequence (Q07343 whole entry, looked up): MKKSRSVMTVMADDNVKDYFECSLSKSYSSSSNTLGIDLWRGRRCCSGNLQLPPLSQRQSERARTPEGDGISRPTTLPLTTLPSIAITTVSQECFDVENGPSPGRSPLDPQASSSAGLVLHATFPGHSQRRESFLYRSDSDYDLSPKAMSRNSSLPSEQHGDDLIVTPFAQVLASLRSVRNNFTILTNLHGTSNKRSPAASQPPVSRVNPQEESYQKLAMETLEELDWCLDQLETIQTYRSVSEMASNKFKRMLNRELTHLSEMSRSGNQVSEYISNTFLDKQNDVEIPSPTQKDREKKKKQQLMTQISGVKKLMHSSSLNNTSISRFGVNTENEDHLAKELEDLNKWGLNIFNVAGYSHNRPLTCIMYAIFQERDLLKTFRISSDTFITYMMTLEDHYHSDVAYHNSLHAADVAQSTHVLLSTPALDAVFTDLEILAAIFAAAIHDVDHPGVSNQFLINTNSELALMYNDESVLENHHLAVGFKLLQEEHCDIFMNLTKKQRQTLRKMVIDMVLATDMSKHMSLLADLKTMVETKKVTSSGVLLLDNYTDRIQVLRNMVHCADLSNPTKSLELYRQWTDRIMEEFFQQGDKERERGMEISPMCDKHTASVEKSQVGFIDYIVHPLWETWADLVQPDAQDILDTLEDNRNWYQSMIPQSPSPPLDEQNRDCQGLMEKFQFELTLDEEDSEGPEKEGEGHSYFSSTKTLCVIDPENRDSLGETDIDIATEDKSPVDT
Ubiquitin carboxyl-terminal hydrolase 1 (Homo sapiens), sequence (O94782 whole entry, looked up): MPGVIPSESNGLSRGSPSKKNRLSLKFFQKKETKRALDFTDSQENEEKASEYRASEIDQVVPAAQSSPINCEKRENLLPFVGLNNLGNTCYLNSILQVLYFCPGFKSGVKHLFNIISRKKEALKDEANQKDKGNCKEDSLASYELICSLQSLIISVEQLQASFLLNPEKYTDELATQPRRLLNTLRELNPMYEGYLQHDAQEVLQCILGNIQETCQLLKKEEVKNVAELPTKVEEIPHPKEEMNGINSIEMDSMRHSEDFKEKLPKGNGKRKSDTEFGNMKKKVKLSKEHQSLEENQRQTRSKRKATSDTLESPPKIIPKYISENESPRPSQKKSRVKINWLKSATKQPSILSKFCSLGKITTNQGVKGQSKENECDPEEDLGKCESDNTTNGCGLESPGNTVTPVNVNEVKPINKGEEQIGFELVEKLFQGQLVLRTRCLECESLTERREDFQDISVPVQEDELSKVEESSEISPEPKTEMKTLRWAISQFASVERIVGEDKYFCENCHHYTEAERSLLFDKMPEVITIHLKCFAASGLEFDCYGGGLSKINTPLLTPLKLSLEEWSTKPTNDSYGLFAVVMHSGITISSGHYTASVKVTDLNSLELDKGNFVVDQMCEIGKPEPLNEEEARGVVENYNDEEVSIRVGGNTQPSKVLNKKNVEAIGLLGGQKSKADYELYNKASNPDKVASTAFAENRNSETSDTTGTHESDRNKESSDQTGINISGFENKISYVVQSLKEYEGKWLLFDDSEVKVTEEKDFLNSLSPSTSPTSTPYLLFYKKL

COc1ccc2c3c([nH]c2c1)C(C)=NCC3
0.146%: max response ([14]; measured here: cell count channel max response)
2.64%: max response ([14]; measured here: lipid channel max response)
inactive: outcome [1] | activity change, negative = inhibition [3] -3.75% | Potency [4] > 20.6 µM and > 46 µM | Potency [5] > 20.6 µM and > 46 µM | outcome [6] | Potency [7] | Potency [8] | Potency [9] | Potency [11] | outcome [13] | activity change, negative = inhibition ([14]; at 25.7 µM (top of the series)) 1.66% | Potency [15] | Potency [16] | Potency [18] | Potency [19] | Potency [20] | Potency [21] | outcome [22] | Potency [23] | outcome [24]
active: Potency [2] 794 nM and 251 nM | Potency [10] 3.98 µM | Potency [12] 10 µM | Potency [17] 21.2 µM

Source: PubChem BioAssay (NCATS)
